Source: PubChem BioAssay
TLR9-MyD88 inh: TLR9-MyD88 interaction inhibition; CHO BLA complementation TLR9-MyD88, CCF4 FRET ratio; inhibition, % at 4.98 µM; 0.21% of 340,000 active; AID 504734;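 active means inhibition above the mean over all tested compounds plus 3 SD, cut at about 21% in these data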
NOD2-RIPK2 inh: NOD2-RIPK2 protein interaction inhibition; inhibition, % at 4.98 µM; 0.38% of 360,000 active; AID 624267; CHO BLA complementation NOD2-RIPK2, CCF4 ratio; O43353; in the data active means inhibition above about 21%
TLR4-MyD88 BLA: TLR4-MyD88 interaction inhibition in cells; HeLa CL3-4 TLR4/MyD88 BLA complementation, FRET ratio; inhibition, % at 8.4 µM; 0.18% of 200,000 active; AID 861; in the data active means inhibition above about 25%
PRMT1 FP inh: blocks human protein arginine methyltransferase 1; Q99873; recombinant PRMT1, activity-based probe fluorescence polarization; inhibition, % at 2.79 µM; 1.3% of 370,000 active; AID 652257;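 active means inhibition above about 21% made by adding two undisclosed values, limit read from the data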
ABHD5 PLIN5 PPI: inhibitors of human ABHD5-perilipin-5 interaction; Q00G26+Q8WTS1; Split G. princeps luciferase complementation, luminescence, 4 h; inhibition, % at 4 µM; 0.78% of 360,000 active;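 active means inhibition above the mean inhibition across every tested compound plus 3 SD, cut at about 22% in these data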
Target sequence (Q00G26 whole entry, looked up): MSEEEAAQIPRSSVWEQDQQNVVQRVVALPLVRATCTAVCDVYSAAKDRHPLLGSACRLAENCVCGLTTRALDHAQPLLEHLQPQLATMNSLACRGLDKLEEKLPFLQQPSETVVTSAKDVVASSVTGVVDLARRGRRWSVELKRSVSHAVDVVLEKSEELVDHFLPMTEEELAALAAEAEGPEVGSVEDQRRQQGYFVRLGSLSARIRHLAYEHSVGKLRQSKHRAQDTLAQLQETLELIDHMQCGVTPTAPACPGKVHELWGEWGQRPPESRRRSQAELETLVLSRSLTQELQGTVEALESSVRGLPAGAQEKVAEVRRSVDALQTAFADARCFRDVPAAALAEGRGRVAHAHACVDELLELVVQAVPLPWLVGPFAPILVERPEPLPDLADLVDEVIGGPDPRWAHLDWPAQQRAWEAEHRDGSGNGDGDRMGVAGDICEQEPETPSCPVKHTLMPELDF
Target sequence (Q8WTS1 whole entry, looked up): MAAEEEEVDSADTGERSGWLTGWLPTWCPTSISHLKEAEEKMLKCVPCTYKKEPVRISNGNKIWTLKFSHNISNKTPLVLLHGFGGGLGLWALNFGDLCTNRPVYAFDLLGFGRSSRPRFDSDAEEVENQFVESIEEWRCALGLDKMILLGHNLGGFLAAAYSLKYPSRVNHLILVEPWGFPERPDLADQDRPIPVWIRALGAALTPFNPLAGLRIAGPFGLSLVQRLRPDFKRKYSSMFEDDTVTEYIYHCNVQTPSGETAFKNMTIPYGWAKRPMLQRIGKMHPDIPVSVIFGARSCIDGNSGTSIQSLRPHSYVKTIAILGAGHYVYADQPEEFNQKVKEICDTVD
rCAG RNA binder: r(CAG) repeat RNA binding. TO-PRO-1 dye displacement fluorescence. 1.3% of 370,000 active. inhibition, % at 3 µM. AID 651821;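 active means inhibition above the plate cutoff, the mean of all test compounds on that plate plus 3 SD, cut at about 35% in these data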;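 further: higher means more dye released from RNA so lower well fluorescence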
rCAG bind conf: r(CAG) RNA repeat binding, confirmation; 70% of 4,300 active; TO-PRO-1 dye displacement fluorescence; inhibition, % at 3 µM; shares compounds with rCAG RNA binder;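 active means inhibition above a per-plate cutoff, the mean inhibition of sample wells plus 3 SD, cut at about 35% in these data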;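 further: loss of TO-PRO-1 fluorescence as compound displaces dye from 1x1 AA loop RNA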
DNA CAG counter: disrupts DNA CAG TO-PRO-1 complex, flagging rCAG hits; 94% of 4,300 active; shares compounds with rCAG RNA binder; d(CAG) DNA oligo TO-PRO-1 dye displacement, fluorescence; inhibition, % at 3 µM; AID 652068;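 active means inhibition above its plate's cutoff, the mean test-well inhibition plus 3 SD, cut at about 4.8% in these data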;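 further: hits displace the dye from DNA and so lower well fluorescence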
DNA CAG DR: disrupts DNA CAG TO-PRO-1 complex in dose response | shares compounds with rCAG RNA binder | DNA CAG/GTC duplex TO-PRO-1 dye displacement fluorescence | IC50, µM | 20% of 250 active | AID 686960; in the data active means IC50 below about 10 µM
Of the large screens only hits and unclear results are named; the others gave an inactive call (follow-up assays come after a bar, where shown). Only some compounds are listed: those with a hit (about 3.3% of all), similar ones and a draw of the others.

CCCCC[C@@H]1C=C(C(=O)O)[C@H](c2cccc(C)c2)N1S(=O)(=O)c1ccc(C)cc1	rCAG RNA binder 66.6 (no result: TLR4-MyD88 BLA) | rCAG bind conf 49.7 | DNA CAG counter 15.7
O=C(NCc1ccccc1)C(C1CC1)n1c(CSCCOc2ccccc2)nc2ccccc21 (centres undefined)	none (no result: TLR9-MyD88 inh, TLR4-MyD88 BLA)
Cc1cccc(NC(=O)CSc2nc(-c3ccccc3)c(C#N)c(=O)[nH]2)c1C	none
CCn1c2ccccc2c2cc(NC(=O)c3ccccc3-c3ccccc3C(=O)O)ccc21	rCAG RNA binder 75 (no result: TLR4-MyD88 BLA) | rCAG bind conf 65 | DNA CAG counter 26
COc1cc(/C=C2/C(=O)NN(c3cccc(C)c3)C2=O)ccc1OC(=O)c1ccco1	rCAG RNA binder 45 | rCAG bind conf 70 | DNA CAG counter 30 | DNA CAG DR inactive
O=[N+]([O-])c1ccc2[nH]cc(S(=O)(=O)N3CCN(c4cccc(Cl)c4)CC3)c2c1	rCAG RNA binder 43 (no result: TLR4-MyD88 BLA) | rCAG bind conf 37 | DNA CAG counter 20
COC(=O)c1ccc(CN(c2ccc(C(=O)O)c(O)c2)S(=O)(=O)c2ccc(Cl)c([N+](=O)[O-])c2)cc1	rCAG RNA binder 43 (no result: TLR4-MyD88 BLA) | rCAG bind conf 52 | DNA CAG counter 18
CC(C)(C)c1ccc(CC(=O)N2CCC2(C)C(=O)NS(=O)(=O)c2ccccc2Cl)cc1 (centres undefined)	rCAG RNA binder 41 (no result: TLR9-MyD88 inh, TLR4-MyD88 BLA) | rCAG bind conf inactive | DNA CAG counter 8.3
C#CC[N+]1(CC#Cc2ccccc2)CCCC1	none
O=S(=O)(c1cccs1)N1CCC2(CC1)OCCN2S(=O)(=O)c1ccccc1	none (no result: TLR4-MyD88 BLA)
CCOC(=O)[C@]12CCCCC/C=C\1N(Cc1ccc(OC)cc1)C(=O)[C@H]2CC(=O)NCc1cccc(C(F)(F)F)c1	none (no result: TLR9-MyD88 inh, NOD2-RIPK2 inh, TLR4-MyD88 BLA, ABHD5 PLIN5 PPI)
Cc1cccc(N2C(=O)C(O)=C(C(=O)c3cccs3)C2c2cccc(Oc3ccccc3)c2)n1 (centres undefined)	rCAG RNA binder 45 (no result: TLR4-MyD88 BLA) | rCAG bind conf 40 | DNA CAG counter 10
CCOC(=O)C1=C(CSc2nc3c(cc2C#N)CN(C)CC3)OC(N)=C(C#N)C1c1ccc(Cl)cc1 (centres undefined)	rCAG RNA binder 35 | rCAG bind conf inactive | DNA CAG counter 11
CCc1c(O)nc(SCC(=O)Nc2ccccc2OC)n(-c2ccccc2C)c1=O	none (no result: TLR4-MyD88 BLA)
CC(C)(Sc1cc(C(C)(C)C)c(O)c(C(C)(C)C)c1)Sc1cc(C(C)(C)C)c(O)c(C(C)(C)C)c1	none
Cc1cccc(CN2C(=O)/C(=C\c3ccc(C(=O)NCCN4CCOCC4)cc3)Sc3ccccc32)c1	none (no result: TLR4-MyD88 BLA, PRMT1 FP inh, rCAG RNA binder)
COc1cccc(Oc2cc(Cl)nc(N)n2)c1	none (no result: TLR4-MyD88 BLA)
N#Cc1sc2nccc(Nc3ccccc3)c2c1N	rCAG RNA binder 38 (no result: TLR9-MyD88 inh, TLR4-MyD88 BLA) | rCAG bind conf inactive | DNA CAG counter inactive
C[C@@H]1CCCCO[C@@H](CN(C)Cc2ccc(C(=O)O)cc2)[C@@H](C)CN([C@H](C)CO)C(=O)c2cc(NS(C)(=O)=O)ccc2O1	none (no result: TLR9-MyD88 inh, NOD2-RIPK2 inh, TLR4-MyD88 BLA, ABHD5 PLIN5 PPI)
COC(=O)c1sc(NC(=O)C2CCCCC2C(=O)O)c(C(=O)OC)c1C (centres undefined)	rCAG RNA binder 39 | rCAG bind conf 44 | DNA CAG counter 9.0
COC(=O)c1sc(-c2ccc(C(C)(C)C)cc2)cc1NC(=O)c1ccccc1C(=O)O	rCAG RNA binder 70 (no result: TLR4-MyD88 BLA) | rCAG bind conf 83 | DNA CAG counter 46
CCCCC[C@@H]1C=C(C(=O)O)[C@H](c2ccc(F)cc2)N1S(=O)(=O)c1ccc(C)cc1	rCAG RNA binder 59.5 (no result: TLR4-MyD88 BLA) | rCAG bind conf 44.6 | DNA CAG counter 14.2
CS/C(Nc1cc(Cl)ccc1Cl)=C(/C#N)C(=O)c1ccco1	rCAG RNA binder 47 (no result: TLR4-MyD88 BLA) | rCAG bind conf inactive | DNA CAG counter 5.7
COc1ccc(N(CC(=O)Nc2ccccc2C(=O)O)S(=O)(=O)c2ccc(C)c([N+](=O)[O-])c2)cc1	rCAG RNA binder 72 | rCAG bind conf 54 | DNA CAG counter 17
O=C(N/N=C/C=C/c1ccccc1)C(O)c1ccccc1 (centres undefined)	none
COc1ccc(NS(=O)(=O)c2ccc(O)c(NC(=O)c3ccc(S(=O)(=O)N4CCCCCC4)cc3)c2)cc1	rCAG RNA binder 68 | rCAG bind conf 78 | DNA CAG counter 39
CC1CCCN(S(=O)(=O)c2ccc(C(=O)NC(C)c3ccccc3)cc2)C1 (centres undefined)	none (no result: TLR4-MyD88 BLA)
CCC(=O)Nc1sccc1C(=O)OC	none (no result: PRMT1 FP inh, rCAG RNA binder)
Cn1cc(C(=O)C(=O)NC2CCCCC2)c2ccccc21	none (no result: TLR4-MyD88 BLA)
O=S(=O)(Nc1ccc(-c2nc3cccnc3s2)cc1)c1ccc(Cl)s1	rCAG RNA binder 66 | rCAG bind conf 71 | DNA CAG counter 32 | DNA CAG DR inactive
Cc1ccc(NC(=O)/C(=C\C=C\c2ccccc2)NC(=O)c2ccccc2)cc1	none
CC1(C(=O)NS(=O)(=O)c2ccc(Br)cc2)CCN1C(=O)C1(c2ccccc2)CC1 (centres undefined)	none (no result: TLR9-MyD88 inh, TLR4-MyD88 BLA)
CC(=O)Nc1ccc(-c2ccnc3c2CC(C)(C(=O)Nc2ccc4c(c2)OCO4)O3)cc1 (centres undefined)	none (no result: TLR9-MyD88 inh, TLR4-MyD88 BLA)
Cc1ccc(-n2c(=S)sc3c(=O)n(-c4ccc(F)cc4)c(SCC(=O)O)nc32)cc1C	rCAG RNA binder 35.5 (no result: TLR4-MyD88 BLA) | rCAG bind conf inactive | DNA CAG counter 6.4
COc1ccccc1N1C(=O)C2C3C=CC(CC3)C2C1=O (centres undefined)	none (no result: TLR4-MyD88 BLA)
Cc1oc2c(cc(NS(=O)(=O)c3ccc4c5c(cccc35)C(=O)N4)c3ccccc32)c1C(=O)OC(C)C	rCAG RNA binder 37 | rCAG bind conf 38 | DNA CAG counter 17
O=C(O)c1ccc(Nc2nc(-c3ccccc3)nc3ccccc23)cc1	rCAG RNA binder 37 (no result: TLR4-MyD88 BLA) | rCAG bind conf inactive | DNA CAG counter 5.5
Cc1cc(OCC(=O)NNC(=S)NC(=O)c2ccc(Br)o2)ccc1Cl	rCAG RNA binder 45 (no result: TLR4-MyD88 BLA) | rCAG bind conf 69 | DNA CAG counter 22 | DNA CAG DR inactive
NC1=NC(=O)/C(=C/c2cn(Cc3ccccc3)c3ccccc23)S1	rCAG RNA binder 44.5 | rCAG bind conf inactive | DNA CAG counter 11.4
Cc1sc2nc(SCC(=O)OC(C)C)n(C)c(=O)c2c1C	none
On1onc2c3cc(-c4ccccc4)nc3ccc21	rCAG RNA binder 41 | rCAG bind conf inactive | DNA CAG counter 5.0
COc1ccc(Oc2ccc(C(F)(F)F)cc2NC(=O)CC(CC(=O)O)c2ccccc2)cc1 (centres undefined)	rCAG RNA binder 46 (no result: TLR4-MyD88 BLA) | rCAG bind conf 42 | DNA CAG counter 8.0
CC(C)NC(=O)N(C)C[C@H]1Oc2cc(C#Cc3ccc(F)cc3)ccc2S(=O)(=O)N([C@H](C)CO)C[C@H]1C	none (no result: TLR4-MyD88 BLA)
